Experimental data as given in the supplement of paper PMC12350171.
Where a name gives a salt, the structure may show the parent alone.

Columns and labels:
Conditions in all cases: 20 µM
[1] = test system: Haemophilus parainfluenzae; test: growth AUC normalised to DMSO control (fraction of control); higher = less growth inhibition, active = hit call of the paper
Outline: (§1)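 Hemin and NAD were added to the medium for Haemophilus parainfluenzae. All pathogens, after two anaerobic passages, were inoculated at a starting OD578 of 0.01 into pre-reduced mGAM plates with 20 μM compound and 1% DMSO under breathable seals, and OD578 was read hourly for 24 h in three biological replicates. AUC of each growth curve was obtained with the trapezoidal rule up to the exponential-to-stationary transition and normalised to DMSO controls from the same plate.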

[2] = test system: Salmonella enterica typhimurium; test: as above
Outline: as §1

Shigella flexneri = test: as above
Outline: as §1

Vibrio cholerae = test: as above
Outline: as §1

[3] = test system: Yersinia pseudotuberculosis; test: as above
Outline: as §1

P. vulgatus RND KO = test: growth AUC normalised to DMSO control (median) (fraction of control); higher = less growth inhibition, active = hit call of the paper
Outline: (§2)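 Area under the growth curve, calculated by the trapezoidal rule up to entry into stationary phase, was normalised to vehicle wells on the same plate. Strains had been passaged twice overnight without oxygen and then grown in mGAM in 96-well plates from OD578 0.01, each with an approved-drug library compound at 20 μM in 1% DMSO. OD578 was read hourly over 24 h in an anaerobic incubator, and the median of three biological replicates is given.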

P. vulgatus WT = test: as above
Outline: as §2

[4] = test system: S. enterica typhimurium WT; test: as above
Outline: as §2

[5] = test system: S. enterica typhimurium tolC KO; test: as above
Outline: as §2

Measured: growth AUC normalised to DMSO control
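Wherever growth AUC normalised to DMSO control (median) is given: active when median AUC fell below 0.1.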

CC(Cc1ccccc1)NCCC(c1ccccc1)c1ccccc1 (centres undefined) [Prenylamine lactate]
inactive: [1] 1.05 | [2] 1.01 | Shigella flexneri 1.07 | Vibrio cholerae 1.02 | [3] 1.02 | P. vulgatus RND KO 1.04 | P. vulgatus WT 1.04 | [4] 0.993 | [5] 0.97

CCCC(C)(COC(N)=O)COC(=O)NC(C)C (centres undefined) [Carisoprodol]
inactive: [1] 0.843 | [2] 1 | Shigella flexneri 0.977 | Vibrio cholerae 0.948 | [3] 1 | P. vulgatus RND KO 1 | P. vulgatus WT 1.02 | [4] 1 | [5] 0.979

O=C1CC[C@@]2(O)[C@H]3Cc4ccc(O)c5c4[C@@]2(CCN3CC2CC2)[C@H]1O5 [Naltrexone hydrochloride dihydrate]
inactive: [1] 0.995 | [2] 1 | Shigella flexneri 0.992 | Vibrio cholerae 1 | [3] 1.01 | P. vulgatus RND KO 0.994 | P. vulgatus WT 1.02 | [4] 0.993 | [5] 0.998

CC(C)CC(N(C)C)C1(c2ccc(Cl)cc2)CCC1 (centres undefined) [Sibutramine hydrochloride]
inactive: [1] 0.969 | [2] 1 | Shigella flexneri 0.971 | Vibrio cholerae 0.967 | [3] 1 | P. vulgatus RND KO 1.02 | P. vulgatus WT 1.02 | [4] 1 | [5] 0.999

CC(=O)[C@H]1CC[C@H]2[C@@H]3CC[C@H]4C[C@H](O)CC[C@]4(C)[C@H]3C(=O)C[C@]12C [Alfaxalone]
inactive: [1] 1 | [2] 0.999 | Shigella flexneri 0.973 | Vibrio cholerae 0.964 | [3] 1.01 | P. vulgatus RND KO 0.996 | P. vulgatus WT 0.996 | [4] 1 | [5] 0.911

C[C@]12CCC(=O)C(O)=C1CC[C@@H]1[C@@H]2CC[C@]2(C)C(=O)CC[C@@H]12 [Formestane]
inactive: [1] 1.01 | [2] 1.03 | Shigella flexneri 1 | Vibrio cholerae 1.01 | [3] 0.997 | P. vulgatus RND KO 0.976 | P. vulgatus WT 0.982 | [4] 0.997 | [5] 0.927

C[C@@H]1CN([C@H]2CC[C@](C#N)(c3ccc(F)cc3)CC2)CC[C@]1(C(=O)O)c1ccccc1 [Levocabastine hydrochloride]
inactive: [1] 1.02 | [2] 1 | Shigella flexneri 1.02 | [3] 0.997 | P. vulgatus RND KO 0.989 | P. vulgatus WT 1.05 | [4] 0.997 | [5] 1.01
active: Vibrio cholerae 0.239

CC(=O)NC1CCSC1=O (centres undefined) [Citiolone]
inactive: [1] 1.03 | [2] 1.01 | Shigella flexneri 1 | Vibrio cholerae 1.03 | [3] 0.985 | P. vulgatus RND KO 1.03 | P. vulgatus WT 1.04 | [4] 1 | [5] 1.01

C1CCc2nnnn2CC1 [Pentylenetetrazole]
inactive: [1] 1.01 | [2] 0.978 | Shigella flexneri 1.01 | Vibrio cholerae 1.04 | [3] 0.976 | P. vulgatus RND KO 1.03 | P. vulgatus WT 1.06 | [4] 1 | [5] 0.986

NCCCNCCSP(=O)(O)O [Amifostine]
inactive: [1] 1.02 | [2] 1.02 | Shigella flexneri 0.99 | Vibrio cholerae 1.01 | [3] 0.992 | P. vulgatus RND KO 1.02 | P. vulgatus WT 1.07 | [4] 1.02 | [5] 1.01

O=C(NCNC(=O)NC1C(=O)NC(=O)N1CO)NC1C(=O)NC(=O)N1CO (centres undefined) [Imidurea]
inactive: [1] 0.992 | [2] 1 | Shigella flexneri 0.995 | Vibrio cholerae 1.01 | [3] 1 | P. vulgatus RND KO 0.991 | P. vulgatus WT 1.01 | [4] 0.998 | [5] 0.996

CCN(C)C(=O)Oc1cccc([C@H](C)N(C)C)c1 [Rivastigmine]
inactive: [1] 1.13 | [2] 1.04 | Shigella flexneri 1.02 | Vibrio cholerae 1.11 | [3] 1.04 | P. vulgatus RND KO 1.01 | P. vulgatus WT 1.03 | [4] 1.01 | [5] 1.02

CN1CCC2(C)c3cc(O)ccc3N(C)C12 (single isomer, unassigned; (-)) [(-) Eseroline fumarate salt]
inactive: [1] 1.02 | [2] 0.999 | Shigella flexneri 1.01 | Vibrio cholerae 0.995 | [3] 1.01 | P. vulgatus RND KO 0.979 | P. vulgatus WT 0.999 | [4] 1.01 | [5] 0.999

COc1ccc(C(=O)N2CCCC2=O)cc1 [Aniracetam]
inactive: [1] 0.993 | [2] 1 | Shigella flexneri 0.998 | Vibrio cholerae 1.01 | [3] 0.972 | P. vulgatus RND KO 0.996 | P. vulgatus WT 1.01 | [4] 0.995 | [5] 0.997

C[C@]12CCC(=O)C=C1CC[C@@H]1[C@@H]2C(=O)C[C@]2(C)C(=O)CC[C@@H]12 [Adrenosterone]
inactive: [1] 1.01 | [2] 0.996 | Shigella flexneri 1.01 | Vibrio cholerae 1 | [3] 0.993 | P. vulgatus RND KO 0.986 | P. vulgatus WT 1.02 | [4] 1.01 | [5] 0.992

C[N+]1(C)CCCC(OC(=O)C(O)(c2ccccc2)c2ccccc2)C1 (centres undefined) [Mepenzolate bromide]
inactive: [1] 0.915 | [2] 1.01 | Shigella flexneri 0.986 | Vibrio cholerae 0.947 | [3] 1 | P. vulgatus RND KO 1.02 | P. vulgatus WT 1.05 | [4] 1.01 | [5] 0.996

Cc1cccc(C)c1NC(=O)CN1CCCC1=O [Nefiracetam]
inactive: P. vulgatus RND KO 1.01 | P. vulgatus WT 1.01 | [4] 1 | [5] 1

O=C(O[C@H]1C[N+]2(CCCOc3ccccc3)CCC1CC2)C(O)(c1cccs1)c1cccs1 [Aclidinium bromide]
inactive: P. vulgatus RND KO 1 | P. vulgatus WT 1 | [4] 1.01 | [5] 1

NC(=O)CN1CC(O)CC1=O (centres undefined) [Oxiracetam]
inactive: P. vulgatus RND KO 1.02 | P. vulgatus WT 1.03 | [4] 1 | [5] 0.955

CC(=O)OCC(=O)[C@H]1CC[C@H]2[C@@H]3CC[C@H]4C[C@H](O)CC[C@]4(C)[C@H]3C(=O)C[C@]12C [Alfadolone acetate]
inactive: [1] 1.26 | [2] 1.01 | Shigella flexneri 0.99 | Vibrio cholerae 0.987 | [3] 0.992 | P. vulgatus RND KO 1.04 | P. vulgatus WT 1.05 | [4] 1.01 | [5] 0.941

C[C@]12Cc3c[nH]nc3C[C@@H]1CC[C@@H]1[C@@H]2CC[C@@]2(C)[C@H]1CC[C@]2(C)O [Stanozolol]
inactive: [1] 0.949 | [2] 1.01 | Shigella flexneri 0.987 | Vibrio cholerae 0.998 | [3] 1 | P. vulgatus RND KO 0.959 | P. vulgatus WT 0.966 | [4] 1.02 | [5] 0.966
